The list is not random: actives were taken first. Their share in the collection is about 7.3%.
SNCA expr inhib: Primary qHTS assay for inhibitors of alpha-synuclein gene (SNCA) expression | HEK-293 SNCA-luciferase knock-in, luminescence, 24 h | Potency, µM (doses to about 57.2 µM), most hits filed as inhibitors | 140,000 compounds, 0.17% hits; note: nearly all actives have a fitted effect of over 45% in size
HEK cytotox: Cytotoxic Profiling in HEK 293 Cell Line of Diverse Libraries Using Quantitative High-Throughput Screening; HEK 293 viability, ATP luminescence (CellTiter-Glo), 48-72 h; Potency, µM (top dose mostly 115 µM), most hits filed as inhibitors; 94,000 compounds, 6.6% hits; note: nearly all actives have a fitted effect of over 60% in size
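Read-out: CellTiter-Glo ATP luminescence. Cells: HEK 293, 250 cells/well. Exposure: 48 or 72 hr, 37 degree Celsius.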
IP6K1 inh: Primary qHTS assay for small molecule inhibitors of Inositol hexaphosphate kinase 1 (IP6K1); activity change, % (series mostly up to about 58 µM); Inositol hexakisphosphate kinase 1 (Homo sapiens), Q92551; IP6K1 kinase, ADP-Glo luminescence, 2 h; active compounds read low; 140,000 compounds, 0.81% hits; AID 1645851, 2021; in the data active = activity change below about -25%
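ADP-Glo luminescence measures ADP made by human IP6K1 during a 2 h RT reaction with ATP/IP6 (mix at 1.3 mM/130 uM); top library doses 57.5 and 19.1 uM final.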
Luciferase inh: Firefly luciferase inhibition profiling of diverse chemical library using quantitative high-throughput screening; Luciferin 4-monooxygenase (Photinus pyralis), P08659; purified P. pyralis luciferase, luminescence, biochemical; Potency, µM (titrated, usually from 115 µM), most hits filed as inhibitors; 76,000 compounds, 2.5% hits; note: nearly all actives have a fitted effect of over 65% in size
Target sequence (P08659 whole entry, looked up): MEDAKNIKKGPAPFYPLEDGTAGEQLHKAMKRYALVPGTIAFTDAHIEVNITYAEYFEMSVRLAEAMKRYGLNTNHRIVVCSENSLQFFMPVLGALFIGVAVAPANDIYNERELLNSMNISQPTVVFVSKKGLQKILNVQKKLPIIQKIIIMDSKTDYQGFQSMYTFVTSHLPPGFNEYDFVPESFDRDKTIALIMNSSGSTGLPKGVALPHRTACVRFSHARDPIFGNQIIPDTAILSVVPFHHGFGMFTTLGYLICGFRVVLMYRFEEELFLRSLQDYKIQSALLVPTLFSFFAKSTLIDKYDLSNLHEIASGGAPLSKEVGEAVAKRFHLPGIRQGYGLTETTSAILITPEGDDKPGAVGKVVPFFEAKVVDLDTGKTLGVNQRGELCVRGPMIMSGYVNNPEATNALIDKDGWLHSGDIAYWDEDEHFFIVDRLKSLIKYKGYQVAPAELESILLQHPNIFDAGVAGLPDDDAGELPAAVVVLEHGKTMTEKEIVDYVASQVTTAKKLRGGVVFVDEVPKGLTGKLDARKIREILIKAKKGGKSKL
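Purified P. pyralis luciferase (10nM final) in 50mM Tris acetate pH 7.5, 10mM Mg acetate, 0.01% Tween-20, 0.05% BSA with 10uM D-luciferin and 10uM ATP. Compounds titrated qHTS. Luminescence imaged on CCD.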
HEK293 viab: GF-AFC viability counterscreen for inhibitors of alpha-synuclein gene (SNCA) expression; HEK-293-SNCA-luc viability, GF-AFC fluorescence, 24 h; Potency, µM (titrated, usually from 57.1 µM), actives largely listed as cytotoxic; 150,000 compounds, 0.12% hits; AID 1671193, 2021; note: nearly all actives have a fitted effect of over 30% in size
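Cytotoxicity counterscreen: after 24 h compound treatment of genome-edited SNCA-luciferase HEK-293 cells, live-cell protease substrate GF-AFC read by fluorescence after 30 min; activity scaled between DMSO (0%) and medium-only (-100%), curves Hill-fitted.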
3T3 cytotox: Cytotoxic Profiling in NIH 3T3 Cell Line of Diverse Libraries Using Quantitative High-Throughput Screening; NIH 3T3 viability, CellTiter-Glo ATP luminescence, 48-72 h; Potency, µM (highest dose often 96.7 µM), actives largely listed as inhibitors; 94,000 compounds, 4.3% hits; note: nearly all actives have a fitted effect of over 55% in size
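First NIH 3T3 cells are plated at 400 cells/well; next compound is pinned in; then plates incubate 48 or 72 hr at 37 °C; finally CellTiter-Glo is added and luminescence read after 10 min.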
Of the large screens only hits and unclear results are named; the others gave an inactive call; ! = a repeat was not active. Unless noted, calls come from the whole dose curve; as a rule, active = well fitted curve in the direction sought with a large enough effect; inconclusive = small, poorly fitted or top-dose-only effect, or another doubt; inactive = no such curve, though single readings can be large; an effect the other way counts as inactive or inconclusive.

CCN1C(C(=O)c2ccccc2)=C(OC(=O)COc2ccc(C)cc2)c2ccccc2S1(=O)=O	SNCA expr inhib inconclusive (no result: HEK cytotox, Luciferase inh, 3T3 cytotox)
COc1ccc(CC(=O)NC2CCCN(c3cc(-c4ccc(Cl)cc4)[nH]n3)C2)cc1OC (configuration not stated)	HEK cytotox 22µM, 3T3 cytotox inconclusive
Cc1ccc(OCC(=O)Nc2ccc3nc(SCC(N)=O)sc3c2)cc1	none (no result: HEK cytotox, Luciferase inh, 3T3 cytotox)
CN(C)C(=O)c1cccnc1OC1CCN(C(=O)c2ccccc2Br)C1 (configuration not stated)	none
CCOc1ccc(CC(=O)N2CCN(c3cc(-c4ccccc4)[nH]n3)CC2)cc1	HEK cytotox inconclusive, 3T3 cytotox inconclusive
O=C(Nc1cccc(F)c1)N1CC(Oc2ccc(-c3nc(-c4ccccc4)no3)cc2)C1	HEK cytotox inconclusive, Luciferase inh 2.5µM, 3T3 cytotox inconclusive
Cc1cc(CN2CCC(Cc3ccc(F)cc3)CC2)n(C)n1	HEK cytotox 40µM, 3T3 cytotox inconclusive
COc1cccc(-c2noc(CCCc3nc(C4CCOC4)no3)n2)c1 (configuration not stated)	none
COc1ccc2[nH]c(C[C@@H]3C[C@@H](C(C)C)[C@H](CNC(=O)c4cnccn4)C=C3C)nc2n1	HEK cytotox 63µM, 3T3 cytotox 100µM
CCCCn1c(CN(C)Cc2cnn(-c3ccccc3C)c2)cnc1S(=O)(=O)CC	HEK cytotox inconclusive, 3T3 cytotox inconclusive
Cc1ccccc1Cc1c(C)nc2c(-c3ccccc3)c(C)[nH]n2c1=O	SNCA expr inhib inconclusive (no result: HEK cytotox, Luciferase inh, 3T3 cytotox)
O=C1CC2(CCN([S+](=O)([O-])c3cccc(C(F)(F)F)c3)CC2)Oc2ccccc21	HEK cytotox inconclusive, 3T3 cytotox inconclusive
CNC(=O)CNC(=O)c1cccc(-c2ccc(C(F)(F)F)cc2)c1	HEK cytotox inconclusive, 3T3 cytotox inconclusive (no result: Luciferase inh)
CCCS(=O)(=O)N[C@H]1C[C@@H](c2nc(-c3ccc4c(c3)OCO4)no2)N(C)C1	HEK cytotox inconclusive, Luciferase inh 45µM
COc1cccc(-c2ccc(C(=O)N3CCC(C(=O)NC4CCCC4)CC3)cc2)c1	HEK cytotox inconclusive, 3T3 cytotox inconclusive (no result: Luciferase inh)
COc1ccc(C(=O)NC2CCCc3c2[nH]c2ccccc32)cc1OC (configuration not stated)	HEK cytotox 45µM, 3T3 cytotox inconclusive
COc1cccc(NC(=O)Cn2c(-c3ccc(F)cc3)nc(C)cc2=O)c1	HEK cytotox inconclusive
c1ccc(C2CCN(c3ccc4nnc(-c5ccccn5)n4n3)CC2)cc1	HEK cytotox 63µM, 3T3 cytotox 32µM
COCc1ccc2c(c1)c(OC(C)(C)C(=O)NC(C)C)nn2Cc1cccc(OC)c1	HEK cytotox inconclusive, 3T3 cytotox inconclusive
COC[C@H]1CCCN1C(=O)C[C@@H]1O[C@H](CNC(=O)NC(C)C)[C@@H](O)[C@H]1O	none
CCc1nc2c(=O)n(CC(=O)N3CCN(c4ccccc4F)CC3)nc(C)c2s1	none
COc1ccnc(-c2nnc3ccc(N(C)CCN(C)C)nn23)c1	3T3 cytotox 100µM
COCCOC1CCOC2(CCN(C(=O)COc3ccc(C)cc3)CC2)C1 (configuration not stated)	none
CCOC(=O)C1CCN(C(=O)c2ccc3nc(-c4ccnc(Cl)c4)oc3c2)CC1	HEK cytotox 100µM, 3T3 cytotox 100µM (no result: Luciferase inh)
COc1ccccc1CNC(=O)C1CCCN(Cc2cccc(-c3ccc(F)cc3F)c2)C1 (configuration not stated)	SNCA expr inhib inconclusive, HEK cytotox inconclusive, 3T3 cytotox inconclusive (no result: Luciferase inh)
CC(C)N1C(=O)CO[C@H](c2ccc(NC(=O)c3ccco3)cc2)[C@H]1CO	none
CN1Cc2ccc(NCc3ccccc3)nc2C(C)(C(=O)Nc2ccccc2)C1 (configuration not stated)	SNCA expr inhib inconclusive, HEK cytotox 63µM, HEK293 viab inconclusive, 3T3 cytotox 45µM
COc1ccc(CN2CCNc3cnc(Nc4ccccc4)cc3C2)cn1	HEK cytotox inconclusive, 3T3 cytotox inconclusive
Cc1ccncc1C(=O)N1CCCN(Cc2ccncc2)C(c2ccccc2)CC(=O)NCC1 (configuration not stated)	none
CCCNC(=O)N1CCC(N2CC(OCCOC)C23CCCCC3)CC1 (configuration not stated)	none
CN1C(=O)C2(CCN(C(=O)CCc3ccccc3)C2)c2ccccc21 (configuration not stated)	HEK cytotox inconclusive
COC(=O)N1CCC2(C1)C(=O)N(CCc1ccccc1)c1ccccc12 (configuration not stated)	HEK cytotox 63µM!, HEK293 viab inconclusive, 3T3 cytotox inconclusive
COC1CN(c2ccc(C)cc2)C12CCN(C(=O)CCc1nc3ccccc3s1)CC2 (configuration not stated)	HEK cytotox inconclusive, 3T3 cytotox inconclusive
CC(O)CN1CCC(=O)N(C/C=C/c2ccccc2)Cc2ccccc21 (configuration not stated)	HEK cytotox inconclusive, 3T3 cytotox inconclusive (no result: SNCA expr inhib, Luciferase inh, HEK293 viab)
COc1ccnc(-c2nnc3ccc(N4C[C@@H](C)O[C@@H](C)C4)nn23)c1	HEK cytotox inconclusive, 3T3 cytotox 32µM
Cc1noc2c(NC3CCC(O)CC3)cc(-c3cccs3)nc12 (configuration not stated)	HEK cytotox inconclusive, 3T3 cytotox 28.2µM
COc1cccc(N2CC(C(=O)NCCc3ccc(Cl)cc3)NC2=O)c1 (configuration not stated)	3T3 cytotox inconclusive
COc1ccc(CN2CCNc3cnc(Nc4ccccc4)cc3C2)cc1	HEK cytotox 89µM, 3T3 cytotox inconclusive
CCc1c(C(=O)N2CCC(CO)(Cc3ccccc3)CC2)[nH]c2ccccc12	HEK cytotox 20µM, 3T3 cytotox inconclusive
O=C1CCCN1CCN1CCOc2c(O)cc(-c3csc4ccccc34)cc2C1	HEK cytotox 45µM, 3T3 cytotox inconclusive
Cc1ccc(-c2noc([C@@H]3C[C@@H](O)CN3Cc3ccc(S(C)(=O)=O)cc3)n2)cc1F	HEK cytotox inconclusive, Luciferase inh 71µM, 3T3 cytotox inconclusive
CC1=C[C@@H](CNCc2ccncc2)[C@H](C(C)C)C[C@H]1Cc1nnc(-c2ccc([N+](=O)[O-])cc2)o1	HEK cytotox 39.8µM, HEK293 viab inconclusive, 3T3 cytotox inconclusive

Bioassay records from PubChem BioAssay.
